This experiment is described as follows: M. tuberculosis growth inhibition, HTS (AID 1259417).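 Note: bacteria grown with compound for 5 days at 37 °C.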 Conditions: stronger effect = higher value, concentration not given here.
The mark [1] stands for this setting: M. tuberculosis DsRed fluorescence growth inhibition.
The mark [2] stands for this setting: M. tuberculosis growth inhibition.

SMILES strings stand for the structures. Out of some 1,100 compounds screened, about 760 (69%) were called active. The rule behind the calls is not given here. The set was probably picked from earlier hits. Some of the results follow.

`COC(=O)COc1ccc(-c2ccccc2)cc1`: the inhibition (in general, the drop in the measured response relative to a control, in per cent) under setting [1] is 48.7% (active) and the inhibition under setting [2] was determined as 85.1%.

As to `COC(=O)COc1ccc(NC(=O)COc2ccc(C)cc2C)cc1`, the inhibition by setting is: under setting [1], 99.4% (active); under setting [2], 99.7%.

On to `c1ccc2cc3nc4c(ccc5ccccc54)nc3cc2c1`, for which the inhibition under setting [1] was 97.7% (active) and the inhibition under setting [2] stood at 99%.

With `CCOC(=O)COc1cc2c3c(c(=O)oc2cc1C)CCCC3`, the inhibition runs as follows: under setting [1], 43% (active); under setting [2], 89.3%.

For `Cc1ccc(-c2nnc(NC(=O)c3ccc([N+](=O)[O-])o3)o2)c(C)c1`, the inhibition is, setting by setting: under setting [1], 97.8% (active); under setting [2], 98.1%.

Turning to `CC(=O)c1ccc(NC(=O)Nc2cc(OCC(F)(F)F)cc(OCC(F)(F)C(F)F)c2)cc1`, the inhibition runs as follows: under setting [1], 1.19% (inactive); under setting [2], 22.7%.

`Cc1cccc(C(=O)Nc2nnc(C3=COCCO3)o2)c1`: the inhibition was 8.04% (inactive) under setting [1] and 3.45% under setting [2].

Consider `COc1ccc(NC(=O)CC23CC4CC(CC(C4)C2)C3)cc1Cl`, for which the inhibition is, setting by setting: under setting [1], 97.4% (active); under setting [2], 86.9%.

In the case of `O=C(NCCC12CC3CC(CC(C3)C1)C2)c1ccc(Br)cc1`, the inhibition under setting [1] was 98.8% (active) and the inhibition under setting [2] worked out at 94.1%.

On to `CCCCC(=O)Nc1nnc(-c2ccc(Cl)s2)o1`, for which the inhibition was 0.12% (inactive) under setting [1] and 19.7% under setting [2].

With `CC(=O)OCCNc1cc(SCc2ccco2)c2nonc2c1[N+](=O)[O-]`, the inhibition under setting [1] is 14.7% (inactive) and the inhibition under setting [2] was found to be 11.3%.

As to `C=CCOC(=O)COc1ccc2cc(-c3ccc(Cl)cc3)c(=O)oc2c1`, the inhibition by setting is: under setting [1], 98.9% (active); under setting [2], 99.5%.

Turning to `COc1cccc(-c2nnc(NC(=O)C=Cc3cccs3)o2)c1`, the inhibition is -4.21% (inactive) under setting [1] and 4.98% under setting [2].

Regarding `CCC(C)NCCOc1ccc(C(C)(C)c2ccccc2)cc1` (configuration not stated), the inhibition by setting is: under setting [1], 98% (active); under setting [2], 94.4%.

For the molecule `Cc1ccc(-c2csc(-c3ccc(O)cc3)n2)cc1`, the inhibition by setting is: under setting [1], 3.54% (inactive); under setting [2], 28.7%.

For the molecule `CSc1nsc(SCC(=O)N2CCN(c3ccccc3)CC2)n1`, the inhibition reads like this: under setting [1], 98.3% (active); under setting [2], 98.7%.

As for `Cc1cc(Nc2ccc(C)c(Cl)c2)n2ncc(-c3ccccc3)c2n1`, the inhibition is -7.72% (inactive) under setting [1] and 1.18% under setting [2].

Turning to `COc1cccc(NC(=O)c2c(NC(=O)c3cccnc3)sc3c2CCC3)c1`, the inhibition was 92.4% (active) under setting [1] and 95.5% under setting [2].

For the molecule `O=C(Nc1nnc(-c2ccc(Cl)cc2)o1)c1ccccc1F`, the inhibition is, setting by setting: under setting [1], 82% (active); under setting [2], 89.7%.

`COc1ccc(C2(CNC(=O)c3cc([N+](=O)[O-])cc([N+](=O)[O-])c3)CCCC2)cc1OC`: the inhibition under setting [1] is 98.6% (active) and the inhibition under setting [2] is 94.9%.

`CC12CC3CC(C)(C1)CC(CNCc1ccccc1O)(C3)C2`: the inhibition was 98.9% (active) under setting [1] and 99.3% under setting [2].

Turning to `CCn1ccnc1CN(C)Cc1cn(-c2cccc(C)c2)nc1-c1cccc(F)c1`, the inhibition by setting is: under setting [1], 18.2% (inactive); under setting [2], 15.5%.

Consider `CCOC(=O)c1c(-c2ccccc2)csc1NC(=O)c1cc2ccccc2oc1=O`, for which the inhibition under setting [1] is 7.43% (active) and the inhibition under setting [2] was determined as 32.3%.

With `O=C(Nc1nnc(-c2ccc(F)cc2)o1)c1ccco1`, the inhibition under setting [1] was 26% (inactive) and the inhibition under setting [2] came to 16.6%.

As to `O=C(c1cccs1)N(CCCn1ccnc1)c1nc2c(F)cc(F)cc2s1`, the inhibition is, setting by setting: under setting [1], 73.3% (active); under setting [2], 81.6%.

Turning to `CCCCOC(=O)COc1ccc2c(=O)c(Oc3ccc(OCC)cc3)c(C)oc2c1`, the inhibition is, setting by setting: under setting [1], 31.4% (active); under setting [2], 83.7%.

For the molecule `O=C(NCc1cccs1)c1cc2n(n1)C(C(F)(F)F)CC(c1ccc3c(c1)OCO3)N2` (configuration not stated), the inhibition under setting [1] was 2.08% (inactive) and the inhibition under setting [2] is -5.24%.

Take `COC(=O)COc1ccc2c(=O)c(-c3ccccc3Cl)c(C)oc2c1`: the inhibition reads like this: under setting [1], 74.9% (active); under setting [2], 95.5%.

Take `CC1=NN(c2nc3ccccc3s2)C(=O)C1Cc1cccc2ccccc12` (configuration not stated): the inhibition under setting [1] is -2.3% (inactive) and the inhibition under setting [2] stood at 21.1%.

With `O=c1oc2ccccc2nc1/C=C(O)/C=C\c1ccccc1`, the inhibition under setting [1] was 99.1% (active) and the inhibition under setting [2] came to 98.9%.

In the case of `O=C(Oc1cccc2cccnc12)C(Cc1ccccc1)N1C(=O)C2C3CCC(C3)C2C1=O` (configuration not stated), the inhibition by setting is: under setting [1], 99.8% (active); under setting [2], 101%.

As to `O=C(Oc1cccc2cccnc12)c1cc2ccccc2oc1=O`, the inhibition reads like this: under setting [1], 99.2% (active); under setting [2], 100%.

On to `CCOc1cc(C(=O)ON=C(N)Cc2ccc(Cl)cc2Cl)cc(OCC)c1OCC`, for which the inhibition was 4.39% (inactive) under setting [1] and -6.22% under setting [2].

As to `O=C(Nc1sc2c(c1C(=O)Nc1ccccc1)CCC2)c1cccc(Br)c1`, the inhibition was 0.927% (inactive) under setting [1] and -1.38% under setting [2].

`CCN(CC)C(=S)NC(=O)c1ccc(Cl)cc1`: the inhibition is, setting by setting: under setting [1], 0.912% (inactive); under setting [2], 0.451%.

Turning to `COC(=O)CSc1nnc(-c2ccc(Cl)cc2)o1`, the inhibition under setting [1] is 61.4% (active) and the inhibition under setting [2] worked out at 85%.

As to `Cc1ccc(NCc2nnc(SCC(=O)OC3CCCCC3)o2)c(C)c1`, the inhibition reads like this: under setting [1], 91.7% (active); under setting [2], 95%.

In the case of `CC(C)(C)c1ccc(-n2c(=O)[nH]c3c(C(N)=O)nc(CCc4ccccc4)nc32)cc1`, the inhibition is 2.16% (inactive) under setting [1] and -28.9% under setting [2].

`COC(=O)CSc1ccc(C#N)c(SCC(=O)OC)c1`: the inhibition is, setting by setting: under setting [1], -1.74% (active); under setting [2], 42.7%.

Take `CCC1=NN(C(=O)c2ccncc2)C(O)(c2ccc(Br)cc2)C1` (configuration not stated): the inhibition runs as follows: under setting [1], 97.9% (active); under setting [2], 93.4%.

Turning to `Cc1ccnc(NC(=O)COc2ccc([N+](=O)[O-])cc2)c1`, the inhibition by setting is: under setting [1], -0.546% (inactive); under setting [2], 11.9%.

As for `CCOc1cccc(N2C(=O)CC(SC(N)=NN=C(C)c3ccc(Cl)s3)C2=O)c1` (configuration not stated), the inhibition under setting [1] is 6.46% (inactive) and the inhibition under setting [2] is -10.4%.

For `COc1cc2cc(-c3nc4ccccc4[nH]3)c(N)nc2cc1OC`, the inhibition is, setting by setting: under setting [1], 93.9% (active); under setting [2], 94%.

Regarding `Cc1nc2cc(C(=O)OCC(=O)NC34CC5CC(CC(C5)C3)C4)ccc2n1-c1ccccc1`, the inhibition was -4.71% (inactive) under setting [1] and -17.2% under setting [2].

Take `Cc1cc(C2N=C(N)Nc3nc4ccccc4n32)c(C)n1-c1ccccc1Cl` (configuration not stated): the inhibition is -7.08% (inactive) under setting [1] and -25.2% under setting [2].

For the molecule `c1ccc(Nc2nc(-c3ccccn3)cs2)cc1`, the inhibition was 88.2% (active) under setting [1] and 91.8% under setting [2].

These data come from PubChem BioAssay AID1259417 (TB Discovery Research, Infectious Disease Research Institute, 2018).
